# Test results: the supplement of paper PMC8387472
# Experiments:
# Assay in all cases: fraction of 1-bp insertions among edited reads; higher = more 1-bp insertion outcomes
# Conditions in all cases: mESC; 2uM; 72 h treatment, harvest day 5
# [1] = compound: CCn1c(=O)c(-c2ccc(Cl)cc2Cl)cc2cnc(Nc3ccc(N4CCNCC4)c(F)c3)nc21
# [2] = compound: CNc1ccc([N+](=O)[O-])c(Nc2ccc3[nH]ncc3c2)n1
# Rifapentine = compound: CO[C@H]1/C=C/O[C@@]2(C)Oc3c(C)c(O)c4c(O)c(c(/C=N/N5CCN(C6CCCC6)CC5)c(O)c4c3C2=O)NC(=O)/C(C)=C\C=C\[C@H](C)[C@H](O)[C@@H](C)[C@@H](O)[C@@H](C)[C@H](OC(C)=O)[C@@H]1C [Rifapentine]
# [3] = compound: COc1ccccc1-c1cc(Nc2cccc(CS(N)(=O)=O)c2)ncn1
# [4] = compound: C[C@@H]1CN(CC(=O)Nc2ccc3c(c2)Cc2cccc(-c4cc(=O)cc(N5CCOCC5)o4)c2S3)C[C@H](C)O1
# [5] = compound: Cc1cc(C)nc(SCC(=O)Nc2ncc(Cc3cccc4ccccc34)s2)n1
# [6] = compound: Cc1ccc(C(=O)NCCCCCC(=O)Nc2ccccc2N)cc1
# [7] = compound: Cc1cccc(CC(=O)N2CCc3c2ccc(-c2cn(C)c4ncnc(N)c24)c3F)n1
# [8] = compound: NC(=O)c1ccc2nc(-c3ccc(Oc4ccc(Cl)cc4)cc3)[nH]c2c1 [Chk 2 inhibitor II (BML-277)]
# Tucidinostat (Chidamide) = compound: Nc1cc(F)ccc1NC(=O)c1ccc(CNC(=O)/C=C/c2cccnc2)cc1 [Tucidinostat (Chidamide)]
Target,fraction of 1-bp insertions among edited reads [1],fraction of 1-bp insertions among edited reads [2],fraction of 1-bp insertions among edited reads (Rifapentine),fraction of 1-bp insertions among edited reads [3],fraction of 1-bp insertions among edited reads [4],fraction of 1-bp insertions among edited reads [5],fraction of 1-bp insertions among edited reads [6],fraction of 1-bp insertions among edited reads [7],fraction of 1-bp insertions among edited reads [8],fraction of 1-bp insertions among edited reads (Tucidinostat (Chidamide))
"44.0 (DMSO control at this site: 1-bp insertion 0.181, MH deletion 0.512, edited 0.123) ACACATACCTTCTTCGAGGCAGCCAGCATGATGAGACAGGTCTCCCACAAACACATCGTGT",0.198,0.251,0.174,0.233,0.418,0.192,0.2,0.282,0.166,0.238
"39.0 (DMSO control at this site: 1-bp insertion 0.328, MH deletion 0.371, edited 0.204) CTGCACAGTCACTTAGGATAGGAGAAGATGATGTATAGGGTTTAGTGGGAGATGTTGCAAG",0.383,0.466,0.39,0.442,0.804,0.396,0.384,0.463,0.404,0.487
"29.0 (DMSO control at this site: 1-bp insertion 0.084, MH deletion 0.745, edited 0.133) TTGATGAACTTCCTCTTCTTCTCATGTCTCCGGTCTCCGGTAGGCCACGTGCATGGCCACT",0.0597,0.0921,0.0712,0.106,0.339,0.0918,0.0975,0.111,0.0639,0.122
"0.0 (DMSO control at this site: 1-bp insertion 0.463, MH deletion 0.339, edited 0.14) AGGATTACCGAGACCTACGCGAACCGAAATCGCTGTCCGGTGCGCAAGCAGGGCTGGCGTC",0.394,0.535,0.468,0.559,0.793,0.523,0.498,0.526,0.495,0.534
46.0 TTAAGAGCAATGTTCACGCAACTTGAAATTATATCTGTGGTCTTCAAATTGTCTTTTGTCA,,0.243,0.165,,,,0.222,,,0.178
"4.0 (DMSO control at this site: 1-bp insertion 0.146, MH deletion 0.523, edited 0.125) ACGCCTTAGTGCACGAGTGACGGGATAATGTGGTCTCAGGTAATTGATAGGCTTCCAACTT",0.102,0.165,0.101,0.15,0.416,0.132,0.145,0.167,0.102,0.171
23.0 AGAACAAAGCGCTCATATAACGATATGGGGGGTTATGGGGGGTTGAATTGCTTCAGCACGA,,0.00131,,,,,,,,
"47.0 (DMSO control at this site: 1-bp insertion 0.095, MH deletion 0.585, edited 0.118) GAGTGGTCCCGAGCCAGGAACTGTGTGTGTTGCAGGGGGGCAGTAACTCCCCAACTCCCTC",0.0775,0.106,0.102,0.0993,0.269,0.0938,0.12,0.0914,0.0791,0.14
"18.0 (DMSO control at this site: 1-bp insertion 0.114, MH deletion 0.789, edited 0.094) GCGCAAGTGCATAAGTTTTTCTTAAGGCGTGCCTTTAAGGCGTGCCTTTGTCGGTCCTGGA",0.0919,0.103,0.103,0.109,0.18,0.105,0.113,0.128,0.0891,0.0964
"19.0 (DMSO control at this site: 1-bp insertion 0.121, MH deletion 0.101, edited 0.057) TCTGCAGGGGTCGGAACCCGGGGGCTAGGGCTATCCCGGGGGCTAGGGCTATTAGCGAACC",0.131,0.0931,0.103,0.0834,0.27,0.0666,0.123,0.087,0.0625,0.116
"25.0 (DMSO control at this site: 1-bp insertion 0.017, MH deletion 0.774, edited 0.143) GGGCCTGAATGGTGTGGACATCTACTCGCTGGTGAGCTGGTGACTGAAAACATTCAGTGGC",0.0225,0.0261,0.0237,0.0265,0.0481,0.0281,0.0223,0.0292,0.0214,0.0363
"1.0 (DMSO control at this site: 1-bp insertion 0.521, MH deletion 0.323, edited 0.141) GTGTCACAGTGCACGAGTGACGGGATAATGTGCTGACAGGTAATTGATAGGCTTCCAACTT",0.545,0.665,0.573,0.628,0.8,0.594,0.577,0.588,0.594,0.605
"16.0 (DMSO control at this site: 1-bp insertion 0.172, MH deletion 0.29, edited 0.05) CGGACTGCACACATGGGTAGGATCGTGCACGCGAGGTAGGATCGTGCACGCGAAGTTATTC",0.169,0.225,0.14,0.213,0.32,0.169,0.149,0.208,0.191,0.172
"30.0 (DMSO control at this site: 1-bp insertion 0.074, MH deletion 0.67, edited 0.142) GAGCTGGCATGAGTATTTGTGCCACATGGCTCCCACATGGCTCCACATGCAAGTTTGAAAC",0.0975,0.0866,0.0945,0.115,0.178,0.0785,0.0713,0.111,0.0722,0.1
"17.0 (DMSO control at this site: 1-bp insertion 0.112, MH deletion 0.348, edited 0.058) CCATAGCGCGATAAATATGACGGCTCATCCTGTATGACGGCTCATCCTGTATCAACTGTCC",0.166,0.165,0.136,0.158,0.354,0.14,0.15,0.124,0.14,0.168
"26.0 (DMSO control at this site: 1-bp insertion 0.518, MH deletion 0.262, edited 0.026) AGGGCGCGCCCCACGCACTCTGCGGCAAGTCCCTCTGCGGCAAGTCCTCGGCCCGGAAGAC",0.484,0.558,0.515,0.49,0.691,0.495,0.494,0.525,0.452,0.5
"33.0 (DMSO control at this site: 1-bp insertion 0.008, MH deletion 0.771, edited 0.112) CATTAAGAGCAGCTGCCGGCCCCCAAGTGGACAGAGCTGGCCCTGCTGATTCAACAGTGCA",0.0229,0.0311,0.0305,0.0177,0.036,0.0245,0.0214,0.0211,0.0295,0.0189
"7.0 (DMSO control at this site: 1-bp insertion 0.128, MH deletion 0.374, edited 0.098) TACTCAACCGAGACCTACGCGAACCGAAATCGTATGCCGGTGCGCAAGCAGGGCTGGCGTC",0.111,0.166,0.135,0.154,0.226,0.137,0.144,0.141,0.131,0.174
"22.0 (DMSO control at this site: 1-bp insertion 0.573, MH deletion 0.229, edited 0.045) CTGATGGTTGAAGGATTTAGCCGGGGTCCTAGACGCCGGGGTCCTAGACGAAAGGGCCACG",0.614,0.667,0.644,0.619,0.778,0.573,0.653,0.725,0.508,0.53
